Results published in PubChem BioAssay AID1159580 (chemical genetic matrix, 2015).
In all, about 5,500 compounds went through this assay and about 2,000 (36%) were called active. About 18% were inconclusive and are not listed. Cut-off read from the data, not from the text of the source: active = normalized growth mostly below about 0.91 (no sharp cut-off); inconclusive = no clear call, values can overlap the other calls; inactive = mostly above about 0.92. This is one part of the list.

Test: chemical genetic growth profiling, strain panel (AID 1159580);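 note: tested at 20 µM; growth read once vehicle control cultures reached saturation at 30 °C; 1 = growth at the plate median or of vehicle wells; lower values mean less growth of the strain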
Settings: S. cerevisiae deletion strains, growth OD

Measured: normalized growth

OCCc1ccccc1
inactive: locus YAL021C, strain ccr4, active compounds read low 0.971 | locus YAL026C, strain drs2, active compounds read low 0.98 | locus YAL030W, strain snc1, active compounds read low 0.968 | locus YBL061C, strain skt5, active compounds read low 0.985 | locus YBR009C, strain hhf1, active compounds read low 0.976 | locus YBR023C, strain chs3, active compounds read low 0.992 | locus YBR171W, strain sec66, active compounds read low 0.968 | locus YBR231C, strain swc5, active compounds read low 0.989 | locus YBR279W, strain paf1, active compounds read low 0.989 | locus YCL011C, strain gbp2, active compounds read low 0.989 | locus YCL016C, strain dcc1, active compounds read low 0.994 | locus YCL061C, strain MRC1, active compounds read low 0.994 | locus YCL069W, strain vba3, active compounds read low 0.99 | locus YCR088W, strain abp1, active compounds read low 0.983 | locus YDL005C, strain med2, active compounds read low 0.989 | locus YDL040C, strain nat1, active compounds read low 0.999 | locus YDR001C, strain nth1, active compounds read low 0.974 | locus YDR069C, strain doa4, active compounds read low 0.981 | locus YDR137W, strain rgp1, active compounds read low 0.948 | locus YDR159W, strain sac3, active compounds read low 0.98 | locus YDR195W, strain ref2 0.947 | locus YDR297W, strain sur2, active compounds read low 0.984 | locus YDR334W, strain swr1, active compounds read low 0.94 | locus YDR335W, strain msn5, active compounds read low 0.982 | locus YDR392W, strain spt3, active compounds read low 0.999 | locus YEL003W, strain gim4, active compounds read low 0.981 | locus YEL037C, strain rad23, active compounds read low 0.986 | locus YEL061C, strain CIN8 (second series), active compounds read low 0.977 | locus YER015W, strain faa2, active compounds read low 0.987 | locus YER016W, strain bim1, active compounds read low 0.99 | locus YER111C, strain swi4, active compounds read low 0.982 | locus YER155C, strain BEM2 (second series), active compounds read low 0.975 | locus YFR010W, strain ubp6, active compounds read low 0.973 | locus YGL167C, strain pmr1, active compounds read low 0.99 | locus YGL173C, strain kem1, active compounds read low 0.957 | locus YGL227W, strain vid30, active compounds read low 0.971 | locus YGL240W, strain doc1, active compounds read low 0.977 | locus YGL253W, strain hxk2, active compounds read low 0.986 | locus YHR013C, strain ard1, active compounds read low 0.99 | locus YHR027C, strain rpn1, active compounds read low 0.961 | locus YHR030C, strain SLT2, active compounds read low 0.97 | locus YHR079C, strain IRE1, active compounds read low 0.951 | locus YHR142W, strain chs7, active compounds read low 0.972 | locus YJL092W, strain hpr5, active compounds read low 0.988 | locus YJL095W, strain BCK1 (second series), active compounds read low 0.986 | locus YJL095W, strain BCK1, active compounds read low 1.02 | locus YJL115W, strain asf1, active compounds read low 0.976 | locus YJL129C, strain trk1, active compounds read low 1.03 | locus YJL154C, strain vps35, active compounds read low 0.969 | locus YJL164C, strain tpk1, active compounds read low 1 | locus YJL166W, strain qcr8, active compounds read low 0.989 | locus YJL187C, strain SWE1, active compounds read low 0.987 | locus YJR066W, strain TOR1, active compounds read low 0.952 | locus YKL160W, strain elf1, active compounds read low 0.996 | locus YKR026C, strain gcn3, active compounds read low 0.983 | locus YKR091W, strain srl3, active compounds read low 0.994 | locus YLL001W, strain dnm1, active compounds read low 0.999 | locus YLL026W, active compounds read low 0.97 | locus YLL041C, strain sdh2, active compounds read low 0.984 | locus YLR027C, strain aat2, active compounds read low 0.965 | locus YLR113W, strain HOG1, active compounds read low 1.01 | locus YLR221C, strain rsa3, active compounds read low 0.982 | locus YLR258W, strain gsy2, active compounds read low 0.992 | locus YLR262C, strain YPT6 (second series), active compounds read low 0.961 | locus YLR320W, strain mms22, active compounds read low 0.987 | locus YLR342W, strain FKS1, active compounds read low 0.988 | locus YLR357W, strain rsc2, active compounds read low 1 | locus YLR370C, strain arc18, active compounds read low 0.988 | locus YLR384C, strain iki3, active compounds read low 0.979 | locus YML120C, strain ndi1, active compounds read low 0.995 | locus YMR058W, strain fet3, active compounds read low 0.98 | locus YMR125W, strain sto1, active compounds read low 0.982 | locus YMR129W, active compounds read low 0.99 | locus YMR205C, strain PFK2, active compounds read low 0.963 | locus YMR231W, strain pep5, active compounds read low 0.99 | locus YNL071W, strain lat1, active compounds read low 0.986 | locus YNL183C, strain NPR1, active compounds read low 0.958 | locus YNL209W, strain ssb2, active compounds read low 0.988 | locus YNL248C, strain rpa49, active compounds read low 0.994 | locus YNL322C, strain KRE1 (second series), active compounds read low 0.988 | locus YNR049C, strain mso1, active compounds read low 0.975 | locus YOR001W, strain rrp6, active compounds read low 0.993 | locus YOR070C, strain gyp1, active compounds read low 0.986 | locus YOR080W, strain dia2, active compounds read low 0.996 | locus YOR083W, strain WHI5, active compounds read low 0.995 | locus YOR106W, strain vam3, active compounds read low 0.976 | locus YOR231W, strain MKK1, active compounds read low 0.973 | locus YOR265W, strain rbl2, active compounds read low 1 | locus YOR270C, strain vph1, active compounds read low 0.949 | locus YOR290C, strain snf2, active compounds read low 0.986 | locus YPL051W, strain arl3, active compounds read low 0.995 | locus YPL078C, strain atp4, active compounds read low 0.976 | locus YPL106C, strain sse1, active compounds read low 0.916 | locus YPL240C, strain hsp82, active compounds read low 0.997 | locus YPL256C, strain CLN2, active compounds read low 0.981
